The results in this text go back to PubChem BioAssay.

Unmarked numbers belong to inactive results.

Chain of Homeobox protein Hox-A13 (Mus musculus) (Q62424 whole entry, looked up): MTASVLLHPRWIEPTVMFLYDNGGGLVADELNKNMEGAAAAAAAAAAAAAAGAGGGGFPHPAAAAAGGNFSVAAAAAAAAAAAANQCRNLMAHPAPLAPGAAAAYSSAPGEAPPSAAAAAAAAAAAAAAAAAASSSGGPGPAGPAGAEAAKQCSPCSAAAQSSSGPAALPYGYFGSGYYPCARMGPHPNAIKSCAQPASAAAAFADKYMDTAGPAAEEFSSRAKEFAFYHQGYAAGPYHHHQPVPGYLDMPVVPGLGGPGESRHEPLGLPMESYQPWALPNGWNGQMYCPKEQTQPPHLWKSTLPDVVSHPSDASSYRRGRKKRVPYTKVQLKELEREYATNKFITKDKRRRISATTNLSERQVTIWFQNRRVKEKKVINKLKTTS

This assay concerns the target Homeobox protein Hox-A13 (Mus musculus) (UniProt Q62424). The assay is described as follows: disruptors of Hoxa13 oligonucleotide interaction – biochemical, fluorescence polarization, labeled oligonucleotide, primary screen (AID 1185). The note with it: Hoxa13:DNA binding, 15 min, higher = more signal, called active from +8 up or from −8 down.
Take `C=CC[C@@H]1C=C[C@H](ON=C2[C@H]3CCn4c(=O)n(-c5ccccc5)c(=O)n4[C@H]3[C@H](O)[C@@H]3O[C@H]23)[C@@H](CO)O1`: the z-score was -2.05.

With `CO[C@H]1COC(=O)CC=C[C@H](C)COC(=O)[C@@H](C)NC(=O)CC=C[C@@H]1C`, the z-score was -1.07.

`C#CCCCON=C1C[C@@H](O)[C@@H](O)[C@@H]2[C@@H]3C(=O)N(C(C)(C)C)C(=O)[C@@H]3CC[C@@H]12`: the z-score was -3.44.

As for `Cc1ccc(S(=O)(=O)NC(CCc2ccccc2)CC(=O)C(C)(C)C)cc1` (stereo not given), the z-score was -3.68.

On to `COc1ccc(O[C@H]2C=C[C@@H](c3ccccc3)O[C@@H]2CON=C(C)CCC(=O)OC[C@H]2O[C@H](c3ccccc3)C=C[C@@H]2Oc2ccc(OC)cc2)cc1`, for which the z-score is -0.19.

Take `CCOC(=O)[C@H](CC(C)C)NC(=O)CCC1CC(OC(=O)NCc2ccc3c(c2)OCO3)CC2(CCCC(COC(=O)NCc3cccc(C(F)(F)F)c3)O2)O1` (stereo not given in full): the z-score was -1.71.

As for `O=C1OCCC=C1C(O)CCc1ccccc1` (stereo not given), the z-score is -0.295.

`COC(=O)[C@@H]1CC[C@H](C)[C@@H](c2ccc(C)cc2)N1C(=O)c1ccc(C=NO[C@H](C)c2cn([C@H](CO)Cc3ccccc3)nn2)cc1`: the z-score is -5.94.

For the molecule `COC(=O)CC=C[C@@H](C)[C@H](OCc1cccc(-c2ccccc2)c1)C1CCCCC1`, the z-score was -1.35.

Consider `CC(C)CON=C1C[C@@H](O)[C@@H](O)[C@@H]2[C@@H]3C(=O)N(c4ccc(F)cc4F)C(=O)[C@@H]3CC[C@H]12`, for which the z-score was -0.224.

On to `C#CCCCON=C1C[C@@H](O)[C@@H](O)[C@@H]2[C@@H]3C(=O)N(CC)C(=O)[C@@H]3CC[C@@H]12`, for which the z-score is -0.918.

With `CCOC(=O)CCN1C(=O)[C@H]2[C@H]3[C@H](O)[C@H](O)CC(=NNC(=O)OCc4ccccc4)[C@@H]3CC[C@H]2C1=O`, the z-score was 0.897.

On to `CCCNC(=O)OC[C@H]1O[C@H](CCON=C(C)CCN2CCCc3nc(C)c(C)cc32)C=C[C@@H]1Oc1ccc(OC)cc1`, for which the z-score is -5.56.

With `CC(C)=CCCC(C)=CCON=C1C[C@@H](O)[C@@H](O)[C@@H]2[C@@H]3C(=O)N(c4ccc(F)cc4F)C(=O)[C@@H]3CC[C@@H]12`, the z-score is -4.62.

`Cc1ccc(S(=O)(=O)OC[C@H]2CN3[C@H](c4ccc(Br)cc4)[C@@H](C)CC[C@H]3C(=O)O2)cc1`: the z-score is -5.13.
